We go through seven compounds from PubChem BioAssay (EPA / NIEHS).

Activity calls are given as the source filed them. How the source made its calls: active means hit-call score of the fitted dose curve at least 0.9, where 1 is the maximum; inactive means score below 0.9.

A short description of assay [1]: BSK_4H_SRB: Viability Assessment in the BioMAP Diversity Plus: 4H Assay (AID 2283027).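 Further: cells exposed to compound for 24 h before staining.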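 On AC50: curves fitted both ways versus DMSO so AC50 may be loss or gain.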 The following applies: primary human endothelial cells (HUVEC). Put shortly: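 Cytotoxicity read-out in primary human endothelial cells: after 24 h compound exposure, cells were TCA-fixed (10%), stained with 0.1% SRB and absorbance taken at 560 nm. Values fitted in both directions relative to DMSO.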

Assay [2] can be described thus: BSK_BE3C_SRB: Viability Assessment in the BioMAP Diversity Plus: BE3C Assay (AID 2283028). The following applies: primary human bronchial epithelial cells. Put shortly: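 Overt cytotoxicity was assessed as total protein in confluent human primary bronchial epithelial cultures 24 h after chemical addition, using 0.1% sulforhodamine B staining read at 560 nm.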
Read-out in assay [3]: Thrombomodulin, THBD (gene 7056)
The assay can be described thus: BSK_3C_Thrombomodulin: BioMAP Diversity Plus: 3C Assay for Thrombomodulin Biomarker Activity (AID 2283029). The following applies: primary human endothelial cells (HUVEC); actives raise or lower the signal. In a few lines:
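ELISA measurement of thrombomodulin on HUVEC surface 24 h after chemical dosing; activity fitted in both directions relative to DMSO vehicle.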

Read-out in assay [4]: Urokinase-type plasminogen activator receptor (uPAR), PLAUR (gene 5329)
Kind of assay: BSK_4H_uPAR: BioMAP Diversity Plus: 4H Assay for Urokinase-type plasminogen activator receptor (uPAR) Biomarker Activity (AID 2283030). The following applies: primary human endothelial cells (HUVEC); actives raise or lower the signal. In a few lines: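 Chemicals are dosed onto human vascular endothelial primary cells (umbilical vein). After 24 h, uPAR is read by ELISA. Gain or loss of signal is fitted relative to DMSO.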

Read-out in assay [5]: Vascular endothelial growth factor receptor 2 (Homo sapiens) (UniProt P35968)
Kind of assay: BSK_4H_VEGFRII: BioMAP Diversity Plus: 4H Assay for Vascular endothelial growth factor receptor 2 (VEGFR2) Biomarker Activity (AID 2283031).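 On AC50: cell-surface VEGFR2 protein level quantified by ELISA.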 The following applies: primary human endothelial cells (HUVEC); actives raise or lower the signal. Put shortly: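 VEGFRII levels on human vascular endothelial primary cells were determined by ELISA at 24 hours post-dosing, with gain- or loss-of-signal fitted against DMSO controls.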

Read-out in assay [6]: Human Leukocyte Antigen - DR isotype (HLADR), HLA-DRA (gene 3122)
The assay can be described thus: BSK_BE3C_HLADR: BioMAP Diversity Plus: BE3C Assay for Human Leukocyte Antigen - DR isotype (HLADR) Biomarker Activity (AID 2283032). The following applies: primary human bronchial epithelial cells; actives raise or lower the signal. In a few lines: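 Cell-surface HLA-DR ELISA readout at 24 h after dosing in the BE3C primary human lung bronchial epithelial system; gain or loss of signal against DMSO, with parallel sulforhodamine B staining of total protein for overt cytotoxicity.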

Read-out in assay [7]: Vascular cell adhesion molecule 1 (VCAM1), VCAM1 (gene 7412)
The assay can be described thus: BSK_4H_VCAM1: BioMAP Diversity Plus: 4H Assay for Vascular cell adhesion molecule 1 (VCAM1) Biomarker Activity (AID 2283033).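 On outcome: cell-surface VCAM-1 protein measured by ELISA.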 The following applies: primary human endothelial cells (HUVEC); actives raise or lower the signal. Put shortly: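 VCAM-1 ELISA read 24 h after chemical dosing of HUVEC in the BioMAP 4H system, with gain or loss of signal fitted relative to DMSO. Parallel SRB staining (560 nm) checked overt cytotoxicity.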

Read-out in assay [8]: Interferon-gamma inducible Protein 10 (IP10), CXCL10 (gene 3627)
Kind of assay: BSK_BE3C_IP10: BioMAP Diversity Plus: BE3C Assay for Interferon-gamma inducible Protein 10 (IP10) Biomarker Activity (AID 2283034). The following applies: primary human bronchial epithelial cells; actives raise or lower the signal. Put shortly:
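IP-10 quantified by ELISA in human primary bronchial epithelial cell cultures at 24 hours post-dosing. Gain or loss of signal fitted relative to DMSO; parallel SRB staining assessed overt cytotoxicity.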

Read-out in assay [9]: Monokine induced gamma interferon (MIG), CXCL9 (gene 4283)
The assay can be described thus: BSK_BE3C_MIG: BioMAP Diversity Plus: BE3C Assay for Monokine induced gamma interferon (MIG) Biomarker Activity (AID 2283035). The following applies: primary human bronchial epithelial cells; actives raise or lower the signal. Put shortly:
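ELISA quantified MIG after 24 h exposure of primary bronchial epithelial cultures, analysed in both directions relative to DMSO. Cytotoxicity tracked in parallel cultures by sulforhodamine B staining.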

Read-out in assay [10]: Transforming growth factor beta 1 (TGFb1), TGFB1 (gene 7040)
Kind of assay: BSK_BE3C_TGFb1: BioMAP Diversity Plus: BE3C Assay for Transforming growth factor beta 1 (TGFb1) Biomarker Activity (AID 2283036;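 further: TGF-b1 protein level measured by ELISA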). The following applies: primary human bronchial epithelial cells; actives raise or lower the signal. Put shortly:
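ELISA readout of TGF-b1 from human lung bronchial epithelial primary cells, taken 24 h post-treatment. Gain or loss of signal fitted relative to DMSO baseline, with parallel SRB staining for overt cytotoxicity.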

Read-out in assay [11]: Plasminogen activator inhibitor-1 (PAI1), SERPINE1 (gene 5054)
Kind of assay: BSK_BE3C_PAI1: BioMAP Diversity Plus: BE3C Assay for Plasminogen activator inhibitor-1 (PAI1) Biomarker Activity (AID 2283037). The following applies: primary human bronchial epithelial cells; actives raise or lower the signal. Put shortly: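 PAI-1 was measured by ELISA in human primary bronchial epithelial cultures 24 h after chemical dosing, with cytotoxicity checked by SRB total-protein staining in parallel cultures. Activity was fitted in both directions relative to DMSO.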

Read-out in assay [12]: urokinase plasminogen activator (uPA), PLAU (gene 5328)
Kind of assay: BSK_BE3C_uPA: BioMAP Diversity Plus: BE3C Assay for urokinase plasminogen activator (uPA) Biomarker Activity (AID 2283038).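 Further: uPA protein level quantified by ELISA in cell cultures; uPA read one day after compound addition.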 The following applies: primary human bronchial epithelial cells; actives raise or lower the signal. In a few lines:
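Measured by ELISA: uPA from human primary bronchial epithelial cells 24 h after chemical treatment. Values derive from bidirectional curve fitting with DMSO serving as negative control. Total protein by SRB staining in parallel wells flagged overt cytotoxicity.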

Read-out in assay [13]: Urokinase-type plasminogen activator receptor (uPAR), PLAUR (gene 5329)
Kind of assay: BSK_BE3C_uPAR: BioMAP Diversity Plus: BE3C Assay for Urokinase-type plasminogen activator receptor (uPAR) Biomarker Activity (AID 2283039).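 Further: cells exposed to compound for one day before measurement.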 The following applies: primary human bronchial epithelial cells; actives raise or lower the signal. In a few lines: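 uPAR levels were measured by ELISA after 24 h compound treatment of primary human bronchial epithelial cells, fitted in both directions relative to DMSO. Parallel SRB staining served as the cytotoxicity read-out.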

Read-out in assay [14]: Interleukin-6 (IL6), IL6 (gene 3569)
Kind of assay: BSK_CASM3C_IL6: BioMAP Diversity Plus: CASM3C Assay for Interleukin-6 (IL6) Biomarker Activity for (AID 2283040). The following applies: primary human coronary artery smooth muscle cells; actives raise or lower the signal.

Read-out in assay [15]: Tissue plasminogen activator (tPA), PLAT (gene 5327)
The assay can be described thus: BSK_BE3C_tPA: BioMAP Diversity Plus: BE3C Assay for Tissue plasminogen activator (tPA) Biomarker Activity (AID 2283041).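 Further: tPA level quantified by ELISA one day after compound addition.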 The following applies: primary human bronchial epithelial cells; actives raise or lower the signal. In a few lines: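 tPA measured by ELISA 24 h after dosing human primary bronchial epithelial cells (BE3C system). Changes in either direction were fitted against DMSO. Parallel cultures were stained with SRB to flag overt cytotoxicity.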

Read-out in assay [16]: Interleukin-8 (IL8), CXCL8 (gene 3576)
The assay can be described thus: BSK_CASM3C_IL8: BioMAP Diversity Plus: CASM3C Assay for Interleukin-8 (IL8) Biomarker Activity (AID 2283042).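 Further: IL-8 protein level quantified by ELISA.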 The following applies: primary human coronary artery smooth muscle cells; actives raise or lower the signal.

Read-out in assay [17]: Human Leukocyte Antigen - DR isotype (HLADR), HLA-DRA (gene 3122)
The assay can be described thus: BSK_CASM3C_HLADR: BioMAP Diversity Plus: CASM3C Assay for Human Leukocyte Antigen - DR isotype (HLADR) Biomarker Activity (AID 2283043).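 Further: cell-surface HLA-DR protein level quantified by ELISA.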 The following applies: primary human coronary artery smooth muscle cells; actives raise or lower the signal.

Read-out in assay [18]: Macrophage colony-stimulating factor (MCSF), CSF1 (gene 1435)
The assay can be described thus: BSK_CASM3C_MCSF: BioMAP Diversity Plus: CASM3C Assay for Macrophage colony-stimulating factor (MCSF) Biomarker Activity (AID 2283044).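 Further: M-CSF protein amount quantified by ELISA after 24 h exposure.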 The following applies: primary human coronary artery smooth muscle cells; actives raise or lower the signal.

Read-out in assay [19]: Low-density lipoprotein receptor (LDLR), LDLR (gene 3949)
The assay can be described thus: BSK_CASM3C_LDLR: BioMAP Diversity Plus: CASM3C Assay for Low-density lipoprotein receptor (LDLR) Biomarker Activity (AID 2283045).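 Further: LDLR protein level on the cell surface quantified by ELISA.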 The following applies: primary human coronary artery smooth muscle cells; actives raise or lower the signal.

Read-out in assay [20]: Monocyte Chemoattractant Protein-1 (MCP1), CCL2 (gene 6347)
Kind of assay: BSK_CASM3C_MCP1: BioMAP Diversity Plus: CASM3C Assay for Monocyte Chemoattractant Protein-1 (MCP1) Biomarker Activity (AID 2283046).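 Further: MCP-1 level quantified by ELISA 24 h after dosing.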 The following applies: primary human coronary artery smooth muscle cells; actives raise or lower the signal.

Regarding `CN(C)C(=O)NC1(c2ccccc2)CCN(CC[C@@]2(c3ccc(F)c(F)c3)CN(C(=O)c3ccccc3)CCO2)CC1`, the outcome in [1], in assay [2], in assay [3], in assay [4], in assay [5] and in [6] was inactive. Moreover, the outcome in assay [7], in [8], in assay [9], in [10], in assay [11] and in assay [12] was inactive. Also, the outcome in assay [13], in assay [14], in assay [15], in [16], in [17] and in assay [18] was inactive. The outcome in assay [19] and in assay [20] was inactive.

The AC50 is the concentration at which the activity in the assay is half-maximal. `CCc1cc(C2=C(C(=O)O)N(c3ccccc3C(F)(F)F)S(=O)(=O)c3ccccc32)cc2c1OCO2`: the result in assay [1], in assay [2], in assay [4], in [5], in assay [6] and in assay [7] was inactive. Moreover, the result in assay [8], in assay [9], in [10], in [11], in assay [12] and in assay [13] was inactive. In addition, the outcome in assay [14], in [15], in assay [16] and in assay [20] was inactive. Besides, the AC50 is 10.2 µM (active) in assay [3], 9.8 µM (active) in assay [17], 19.8 µM (active) in [18] and 7.18 µM (active) in assay [19].

Take `S=c1[nH]c2ccccc2s1`: the outcome in assay [1], in assay [2], in [3], in [4], in assay [5] and in assay [6] was inactive. The result in [7], in [8], in [9], in [10], in assay [11] and in assay [12] was inactive. In addition, the outcome in [13], in [14], in assay [15], in assay [16], in assay [17] and in assay [19] was inactive. The result in assay [20] was inactive. Moreover, in assay [18], the AC50 was 9.81 µM (active).

Consider `CCCCC(CC)COP(=O)(OCC(CC)CCCC)OCC(CC)CCCC` (stereo not given), for which the AC50 was 20 µM (active) in assay [1], 20 µM (active) in assay [4], 20 µM (active) in assay [5] and 6.21 µM (active) in [7]. Besides, the result in [2], in assay [3], in assay [6], in assay [8], in assay [9] and in assay [10] was inactive. Further, the result in assay [11], in assay [12], in assay [13], in assay [14], in [15] and in assay [16] was inactive. Moreover, the outcome in assay [17], in assay [18], in assay [19] and in [20] was inactive.

As to `CC(=O)OC1CC(C)OC(C)O1` (stereo not given), the outcome in assay [1], in assay [2], in [3], in assay [4], in assay [5] and in assay [6] was inactive. The outcome in [7], in assay [8], in [9], in assay [10], in assay [11] and in [12] was inactive. Moreover, the result in assay [13], in assay [14], in [15], in [16], in assay [17] and in [18] was inactive. Also, the outcome in [19] and in [20] was inactive.

Regarding `CC(C)(C)c1ccccc1`, the outcome in assay [1], in assay [2], in assay [3], in [4], in [5] and in assay [6] was inactive. The result in assay [7], in assay [8], in [9], in assay [10], in assay [11] and in [12] was inactive. Also, the outcome in assay [13], in assay [14], in assay [15], in assay [16], in assay [17] and in assay [18] was inactive. The result in [19] and in [20] was inactive.

With `Nc1nc(Cl)nc2c1ncn2[C@H]1C[C@H](O)[C@@H](CO)O1`, the result in assay [1], in assay [2], in assay [3], in [6], in assay [7] and in assay [8] was inactive. Moreover, the outcome in assay [9], in assay [10], in [11], in assay [12], in assay [13] and in assay [14] was inactive. The outcome in [15], in assay [16], in assay [17], in assay [18], in assay [19] and in assay [20] was inactive. The figures for the AC50 in assay [4] and in [5] were 18.5 µM (active) and 2.65 µM (active), respectively.
